# Data taken from PubChem BioAssay (Tox21).
# Inconclusive results are not listed. A call without a number means that no potency is given here. Active and inactive are the calls of the source. Calls come from the whole dose curve; as a rule, active = well fitted cell-killing curve with a large enough effect in the repeat runs; inconclusive = weak or mixed curves, or effect the other way; inactive = no such curve, though single readings can be large or run the other way.
# Assay: qHTS assay to identify small molecule antagonists of the glucocorticoid receptor (GR) signaling pathway - cell viability counter screen (AID 720693); note: nearly all actives have a fitted effect of over 55% in size
# Conditions: GR-bla HeLa viability, CellTiter-Glo luminescence, 18 h, with 5 nM dexamethasone present; series mostly up to 58.5 µM
# Text: National Center for Advancing Translational Sciences [NCATS]
# NIH Chemical Genomics Center [NCGC]
# U.S. Environmental Protection Agency [EPA]
# National Institutes of Environmental Health Sciences [NIEHS]
# National Toxicology Program [NTP]
# U.S. Food and Drug Administration [FDA]
# The Glucocorticoid receptor (GR) is one of the members of the nuclear receptor family of ligand-dependent transcription factors. GR plays a critical role in carbohydrate, protein and lipid metabolisms and programmed cell death. CellSensor GR-bla HeLa cell line (Invitrogen) contains a beta-lactamase reporter gene under the control of the glucocorticoid response element stably integrated into HeLa cells, a cervical cancer cell line that expresses glucocorticoid receptor. The activation of the reporter gene under culture conditions can be detected by fluorescence intensity. This cell line has been used to screen the Tox21 10K compound library and to identify the compounds that inhibit the GR signaling. The cytotoxicity of the Tox21 compound library against the GR-bla HeLa cell line was tested in parallel by measuring the cell viability using CellTiter-Glo assay in the same wells.
# Tox21 Assay Protocol Summary:
# The GR-bla HeLa cells were dispensed at 1500 cells/5 ul/well in 1536-well black wall/clear bottom plates using a Multidrop Combi (ThermoFisher Scientific, Waltham, MA) dispenser. After the assay plates were incubated at a 37 C/5% CO2 incubator for 4 hours, 23 nL of compounds dissolved in DMSO, positive controls or DMSO only was transferred to the assay plate by a pintool station (Kalypsys, San Diego, CA), followed by addition of 1 uL of dexamethasone (5 nM, final concentration in the well). The plates were incubated at 37 C for 18 hours. After 1 uL of LiveBLAzerTM B/G FRET substrate was added using a Flying Reagent Dispenser (Aurora Discovery, San Diego, CA), the plates were incubated at room temperature (RT) for 2 hours, and fluorescence intensity was measured by an Envision plate reader (PerkinElmer, Shelton, CT). After measurement of bla assay, 3 ul CellTiter-Glo (Promega, Madison, WI) was added to measure the cytotoxicity and the plates were then incubated at RT for 30 min. The luminescence was measured using a ViewLux (Perkin Elmer) plate reader.
row,Structure (SMILES),Potency
1,C=C(C)CN(CC)c1c([N+](=O)[O-])cc(C(F)(F)F)cc1[N+](=O)[O-],inactive
2,ClC(Cl)(Cl)C(Cl)(Cl)Cl,inactive
3,Cc1nnc2n1-c1sc(CCC(=O)N3CCOCC3)cc1C(c1ccccc1Cl)=NC2,inactive
4,CC1=NNC(=O)N(/N=C/c2cccnc2)C1,inactive
5,OCCBr,inactive
6,N#CC(CCc1ccc(Cl)cc1)(Cn1cncn1)c1ccccc1 (stereo not given),inactive
7,CCS(=O)(=O)C(C)(C)S(=O)(=O)CC,inactive
8,COc1cc(OC)nc(Sc2cccc(Cl)c2C(=O)O)n1,inactive
9,CCC(C)n1c(=O)[nH]c(C)c(Br)c1=O (stereo not given),inactive
10,CCCCCCI,inactive
11,CCC/C(=N\OCC)C1=C(O)CC(CC(C)SCC)CC1=O (stereo not given),inactive
12,O=C(Nc1ccccc1)c1ccccc1I,inactive
13,COc1ccc2c(c1OC)CN1CCc3cc4c(cc3C1C2)OCO4 (stereo not given),inactive
14,Cc1cc(C)c(C(=O)P(=O)(C(=O)c2c(C)cc(C)cc2C)c2ccccc2)c(C)c1,inactive
15,C[C@]1(O)CC[C@H]2[C@@H]3CCC4=CC(=O)CC[C@]4(C)[C@@]3(F)[C@@H](O)C[C@@]21C,inactive
16,OC(c1ccc(F)cc1)(c1cncnc1)c1ccccc1Cl (stereo not given),inactive
17,CC(N)=S,inactive
18,CNC(=O)O/N=C(\C)SC,inactive
19,O=S(=O)(O)C(F)(F)C(F)(F)C(F)(F)C(F)(F)C(F)(F)C(F)(F)F,inactive
20,Cc1coc2c1CCC(C)C2 (stereo not given),inactive

row,Structure (SMILES),Potency
1,CN/C(=N\[N+](=O)[O-])NCC1CCOC1 (stereo not given),inactive
2,CCOP(=S)(OCC)SCSP(=S)(OCC)OCC,inactive
3,CSc1ccc(C(=O)C(C)(C)N2CCOCC2)cc1,inactive
4,CCOC(=O)NC(=S)Nc1ccccc1NC(=S)NC(=O)OCC,inactive
5,CC(C)CC(N(C)C)C1(c2ccc(Cl)cc2)CCC1 (stereo not given),inactive
6,COC(C)(C)C,inactive
7,Fc1ccc(C2(Cn3cncn3)OC2c2ccccc2Cl)cc1 (stereo not given),inactive
8,CNC(=O)Oc1ccc(N(C)C)c(C)c1,inactive
9,CCN(Cc1ccc(Cl)nc1)/C(=C/[N+](=O)[O-])NC,inactive
10,CCC1(c2ccccc2)C(=O)NC(=O)NC1=O,inactive
11,CC(CCc1ccccc1)NC(C)C(O)c1ccc(O)cc1 (stereo not given),inactive
12,CN1CCN(C(=O)O[C@H]2c3nccnc3C(=O)N2c2ccc(Cl)cn2)CC1,inactive
13,ClCC(Cl)Cl,inactive
14,COc1cc2c(cc1OC)[C@@]13CCN4CC5=CCO[C@H]6CC(=O)N2[C@H]1[C@H]6[C@H]5C[C@H]43,inactive
15,N#Cc1c(Cl)cccc1Cl,inactive
16,CC1(C)CON(Cc2ccccc2Cl)C1=O,inactive
17,CCCSC(=O)Cl,inactive
18,O=C(O)c1cccc(Cl)c1,inactive
19,Cc1nc(N)nc(N)n1,inactive
20,CCCCCCBr,inactive
